{
  "source": "PubChem BioAssay",
  "key": {"[1]": {"system": "Plasmodium falciparum Sir2 (PF13_0152, Sir2A)", "assay": "Plasmodium falciparum Sir2A binding compounds – biochemical, small-molecule microarray, 635 nm fluorescence, primary screen (AID 1098);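 note: score merges spot fluorescence intensity with its signal-to-noise ratio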", "conditions": "fluorescence 635 nm, higher = more signal"}, "[2]": {"assay": "probe aDKK1 binding to arrayed compounds – biochemical, biotinylated probe, 635/667 nm fluorescence, primary screen (AID 1099);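 note: score merges 667nm spot fluorescence with signal to noise across triplicate slides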", "conditions": "small-molecule microarray, higher = more signal"}, "[3]": {"assay": "probe aCHRDL2 binding to arrayed compounds – biochemical, biotinylated probe, 635/667 nm fluorescence, primary screen (AID 1100)", "conditions": "small-molecule microarray, higher = more signal"}, "[4]": {"assay": "change in splice reporter luminescence, either direction, cell-based, HEK293, spliceosome inhibition project, primary screen (AID 1101);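 note: HEK293 cells carrying a splicing-competent luciferase reporter gene; test concentration not given here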", "conditions": "HEK293 splicing luciferase reporter, 24 h, higher = more signal, called active from +8 up or from −8 down"}, "[5]": {"molecular_target": "Fibroblast growth factor 10 (Homo sapiens) (UniProt O15520)", "sequence (O15520 whole entry, looked up)": "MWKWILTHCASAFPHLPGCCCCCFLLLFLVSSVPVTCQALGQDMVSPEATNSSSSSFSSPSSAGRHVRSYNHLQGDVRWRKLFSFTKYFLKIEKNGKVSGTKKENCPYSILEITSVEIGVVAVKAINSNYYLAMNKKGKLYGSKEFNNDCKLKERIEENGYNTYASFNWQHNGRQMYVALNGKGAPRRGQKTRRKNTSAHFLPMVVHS", "assay": "compounds binding fibroblast growth factor 10 – biochemical, small-molecule microarray, 635 nm fluorescence, primary screen (AID 1102)", "conditions": "FGF10 binding, fluorescence 635 nm, higher = more signal"}, "[6]": {"system": "glycogen synthase kinase-3 (GSK3A per assay name; protocol says GSK3B)", "assay": "compounds binding glycogen synthase kinase-3 – biochemical, small-molecule microarray, 635 nm fluorescence, GSK3A, primary screen (AID 1103); note: the record names both GSK3A and GSK3B", "conditions": "fluorescence 635 nm, higher = more signal"}, "[7]": {"molecular_target": "Epidermal growth factor receptor (Homo sapiens) (UniProt P00533)", "sequence (P00533 whole entry, looked up)": "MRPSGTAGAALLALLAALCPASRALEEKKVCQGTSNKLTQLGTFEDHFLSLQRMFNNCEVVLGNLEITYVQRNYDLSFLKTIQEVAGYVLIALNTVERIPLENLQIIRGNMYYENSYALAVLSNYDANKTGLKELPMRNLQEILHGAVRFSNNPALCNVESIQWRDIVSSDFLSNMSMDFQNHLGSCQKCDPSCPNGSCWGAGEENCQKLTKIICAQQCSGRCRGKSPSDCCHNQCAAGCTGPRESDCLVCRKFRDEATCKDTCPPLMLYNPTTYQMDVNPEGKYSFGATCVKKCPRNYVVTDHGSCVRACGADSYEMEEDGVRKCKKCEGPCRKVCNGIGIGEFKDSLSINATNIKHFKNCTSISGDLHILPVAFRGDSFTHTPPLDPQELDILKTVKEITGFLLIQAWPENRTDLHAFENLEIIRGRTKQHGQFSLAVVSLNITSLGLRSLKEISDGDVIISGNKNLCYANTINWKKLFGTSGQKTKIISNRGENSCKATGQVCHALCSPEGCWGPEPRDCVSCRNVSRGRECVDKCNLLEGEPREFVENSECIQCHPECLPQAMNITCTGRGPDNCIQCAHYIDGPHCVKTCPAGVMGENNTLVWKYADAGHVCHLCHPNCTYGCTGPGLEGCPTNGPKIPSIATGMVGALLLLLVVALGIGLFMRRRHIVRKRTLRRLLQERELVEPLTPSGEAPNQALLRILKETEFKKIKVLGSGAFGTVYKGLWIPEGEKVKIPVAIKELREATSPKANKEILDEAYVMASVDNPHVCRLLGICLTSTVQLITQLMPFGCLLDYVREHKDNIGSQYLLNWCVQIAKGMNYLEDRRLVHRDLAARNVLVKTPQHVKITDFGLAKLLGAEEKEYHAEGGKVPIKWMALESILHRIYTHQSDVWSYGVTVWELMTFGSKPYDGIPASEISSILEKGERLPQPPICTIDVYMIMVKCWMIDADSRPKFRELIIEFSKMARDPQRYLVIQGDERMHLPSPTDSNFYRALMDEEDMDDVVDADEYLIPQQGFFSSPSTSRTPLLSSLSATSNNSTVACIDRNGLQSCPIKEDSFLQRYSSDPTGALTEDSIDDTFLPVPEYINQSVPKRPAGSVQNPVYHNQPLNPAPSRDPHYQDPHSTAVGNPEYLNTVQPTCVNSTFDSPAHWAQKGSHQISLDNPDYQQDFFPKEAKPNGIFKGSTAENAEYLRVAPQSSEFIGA", "assay": "compounds binding epidermal growth factor receptor – biochemical, small-molecule microarray, 635 nm fluorescence, primary screen (AID 1104);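 note: score merges 667 nm emission intensity with spot signal to noise over triplicate slides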", "conditions": "EGFR binding, higher = more signal"}, "[8]": {"molecular_target": "Follistatin-related protein 3 (Homo sapiens) (UniProt O95633)", "sequence (O95633 whole entry, looked up)": "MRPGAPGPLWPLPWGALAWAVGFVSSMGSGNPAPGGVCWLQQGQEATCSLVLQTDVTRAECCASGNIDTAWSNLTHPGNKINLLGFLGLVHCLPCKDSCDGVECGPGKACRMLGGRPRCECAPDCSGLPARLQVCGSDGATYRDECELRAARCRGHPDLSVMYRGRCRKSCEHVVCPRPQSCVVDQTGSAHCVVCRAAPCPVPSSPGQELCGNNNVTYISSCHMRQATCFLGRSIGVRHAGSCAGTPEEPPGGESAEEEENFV", "assay": "compounds binding follistatin-related protein 3 – biochemical, small-molecule microarray, 635 nm fluorescence, primary screen (AID 1105);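 note: score merges emission near 667 nm and signal to noise per printed spot across three slides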", "conditions": "FSTL3 binding, higher = more signal"}, "[9]": {"molecular_target": "Dickkopf-related protein 1 (Homo sapiens) (UniProt O94907)", "sequence (O94907 whole entry, looked up)": "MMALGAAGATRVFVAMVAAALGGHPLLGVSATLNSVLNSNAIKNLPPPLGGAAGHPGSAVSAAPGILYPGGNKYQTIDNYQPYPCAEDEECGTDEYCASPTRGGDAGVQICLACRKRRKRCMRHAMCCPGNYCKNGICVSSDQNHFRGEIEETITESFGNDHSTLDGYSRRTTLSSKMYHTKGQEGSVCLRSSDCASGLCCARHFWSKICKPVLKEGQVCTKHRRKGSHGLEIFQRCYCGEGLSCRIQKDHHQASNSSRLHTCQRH", "assay": "small molecules binding DKK1 protein – biochemical, small-molecule microarray, 635 nm fluorescence scan, primary screen (AID 1106);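 note: score merges emission near 667 nm with signal to noise over three replicate slides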", "conditions": "higher = more signal"}, "[10]": {"system": "Inhibin beta A chain (activin A)", "assay": "small molecules binding activin A – biochemical, small-molecule microarray, 635 nm fluorescence scan, primary screen (AID 1107);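 note: mouse activin A protein probed at 4.33 µg/mL on printed slides; score merges bound-protein fluorescence near 667 nm with spot signal-to-noise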", "conditions": "INHBA, higher = more signal"}, "[11]": {"system": "Human papillomavirus type 1a protein E7 (residues 44-93)", "assay": "small molecules binding HPV E7 44-93 – biochemical, small-molecule microarray, residues 44-93, 635 nm fluorescence, primary screen (AID 1108);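 note: E7 fragment applied at 1 µg/mL in TBST for 1 h at 4 C; score combines spot fluorescence with its signal to noise ratio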", "conditions": "fluorescence 635 nm, higher = more signal"}, "[12]": {"assay": "hepatitis C replication reporter changes, two-sided – Huh7 cells, luciferase reporter, HCV replication inhibitor project, primary screen (AID 1109);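 note: huh7 hepatoma cells harbouring a luciferase neomycin HCV replicon reporter; test concentration not given here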", "conditions": "Huh7 HCV replicon luciferase reporter, 48 h; higher = more signal"}, "[13]": {"molecular_target": "Left-right determination factor 2 (Homo sapiens) (UniProt O00292)", "sequence (O00292 whole entry, looked up)": "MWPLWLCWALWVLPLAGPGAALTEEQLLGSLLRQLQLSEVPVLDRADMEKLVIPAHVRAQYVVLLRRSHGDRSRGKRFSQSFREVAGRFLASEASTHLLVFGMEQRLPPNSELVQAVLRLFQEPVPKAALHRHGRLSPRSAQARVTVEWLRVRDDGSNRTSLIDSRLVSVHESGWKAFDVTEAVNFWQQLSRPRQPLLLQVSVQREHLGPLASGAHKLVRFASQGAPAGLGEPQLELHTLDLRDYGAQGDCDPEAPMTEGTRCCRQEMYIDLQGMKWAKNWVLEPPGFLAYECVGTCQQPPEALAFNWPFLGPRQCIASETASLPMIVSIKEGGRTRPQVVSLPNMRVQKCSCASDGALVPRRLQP", "assay": "small molecules binding LEFTY2 protein – biochemical, small-molecule microarray, 635 nm fluorescence scan, primary screen (AID 1110)", "conditions": "higher = more signal"}, "[14]": {"molecular_target": "Calmodulin-1 (Homo sapiens) (UniProt P0DP23)", "assay": "small molecules binding calmodulin-1 with EGTA – biochemical, small-molecule microarray, Cy5-labelled CALM1, profiling panel (AID 1111);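 note: labelled calmodulin applied in Tris saline Tween buffer holding calcium plus EGTA and DTT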", "conditions": "Cy5-CALM1 binding fluorescence, higher = more signal"}, "[15]": {"molecular_target": "Calmodulin-1 (Homo sapiens) (UniProt P0DP23)", "assay": "small molecules binding Ca-loaded calmodulin-1 – biochemical, small-molecule microarray, Cy5-labelled CALM1, plus calcium, artefact control for SMM control-protein annotation, profiling panel (AID 1112);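 note: score merges spot fluorescence with signal to noise from triplicate slides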", "conditions": "Cy5-CALM1 binding fluorescence, higher = more signal"}, "[16]": {"assay": "probe aWnt5a binding to arrayed compounds – biochemical, biotinylated probe, 635/667 nm fluorescence, primary screen (AID 1113);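 note: score merges 667 nm fluorescence intensity with signal-to-noise per printed feature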", "conditions": "small-molecule microarray, higher = more signal"}, "[17]": {"assay": "probe aShh binding to arrayed compounds – biochemical, biotinylated probe, 635/667 nm fluorescence, primary screen (AID 1114);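 note: probe is biotin-labelled aShh protein from a stem cell growth factor screen; measures binding of labelled protein to compounds printed on the slide; score merges feature fluorescence at 667 nm with signal-to-noise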", "conditions": "small-molecule microarray, higher = more signal"}, "[18]": {"assay": "probe aNog binding to arrayed compounds – biochemical, biotinylated probe, 635/667 nm fluorescence, primary screen (AID 1115);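 note: probe is biotinylated aNog protein used at 0.15 µg/mL for 1 h at 4 C; z-score combines 667 nm fluorescence of each spot with its signal to noise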", "conditions": "small-molecule microarray, higher = more signal"}, "[19]": {"molecular_target": "Torsin-1A-interacting protein 1 (Homo sapiens) (UniProt Q5JTV8)", "sequence (Q5JTV8 whole entry, looked up)": "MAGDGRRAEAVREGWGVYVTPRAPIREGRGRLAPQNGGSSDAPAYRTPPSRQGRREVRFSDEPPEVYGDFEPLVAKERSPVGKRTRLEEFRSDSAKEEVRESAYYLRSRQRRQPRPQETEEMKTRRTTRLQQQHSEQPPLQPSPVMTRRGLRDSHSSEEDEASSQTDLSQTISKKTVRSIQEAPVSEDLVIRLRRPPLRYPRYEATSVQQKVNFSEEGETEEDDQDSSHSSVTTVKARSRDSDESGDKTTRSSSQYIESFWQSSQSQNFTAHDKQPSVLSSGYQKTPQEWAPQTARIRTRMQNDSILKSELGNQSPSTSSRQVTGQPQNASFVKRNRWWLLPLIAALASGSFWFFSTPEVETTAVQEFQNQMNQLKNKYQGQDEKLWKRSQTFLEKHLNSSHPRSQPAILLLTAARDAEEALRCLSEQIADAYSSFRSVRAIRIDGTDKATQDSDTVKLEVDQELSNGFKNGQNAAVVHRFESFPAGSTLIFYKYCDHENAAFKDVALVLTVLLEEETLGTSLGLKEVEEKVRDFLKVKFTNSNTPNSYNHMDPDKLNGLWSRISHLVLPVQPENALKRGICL", "assay": "compound microarray binding of lysate hLAP1 – cell lysate, small-molecule microarray, COS7 lysate, 635/667 nm fluorescence, primary screen (AID 1116)", "conditions": "635 nm fluorescence, higher = more signal"}, "[20]": {"molecular_target": "Alpha-bungarotoxin (Bungarus multicinctus) (UniProt P60615)", "sequence (P60615 whole entry, looked up)": "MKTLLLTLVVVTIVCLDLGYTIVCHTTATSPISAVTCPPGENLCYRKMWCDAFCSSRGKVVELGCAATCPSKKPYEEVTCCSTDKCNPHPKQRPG", "assay": "compounds binding labelled alpha-BTX control protein – biochemical, small-molecule microarray, Alexa647 label, 635/667 nm fluorescence, artefact control for SMM control protein annotation, profiling panel (AID 1117)", "conditions": "alpha-BTX-A647 binding fluorescence, higher = more signal"}},
  "note": "Active and inactive are the calls of the source.",
  "data": [
    {"smiles": "COCCOC(=O)N1C(=O)[C@@]2(c3cc(C#CCCO)ccc31)[C@H](C(=O)N1CCCCCCC1)[C@H]1C(=O)O[C@H](c3ccccc3)[C@H](c3ccccc3)N1[C@@H]2c1ccccc1OCCO", "values": [
      {"measurement": "composite z-score", "setting": "[1]", "value": 1.24},
      {"measurement": "composite z-score", "setting": "[2]", "value": 2.67},
      {"measurement": "composite z-score", "setting": "[3]", "value": 1.6},
      {"measurement": "z-score", "setting": "[4]", "value": "-0.0434 (inactive)"},
      {"measurement": "composite z-score", "setting": "[5]", "value": 0.663},
      {"measurement": "composite z-score", "setting": "[6]", "value": 1.35},
      {"measurement": "composite z-score", "setting": "[7]", "value": 1.31},
      {"measurement": "composite z-score", "setting": "[8]", "value": 1.58},
      {"measurement": "composite z-score", "setting": "[9]", "value": 1.43},
      {"measurement": "composite z-score", "setting": "[10]", "value": 1.86},
      {"measurement": "composite z-score", "setting": "[11]", "value": 1.4},
      {"measurement": "z-score", "setting": "[12]", "value": -1.79},
      {"measurement": "composite z-score", "setting": "[13]", "value": 1.18},
      {"measurement": "composite z-score", "setting": "[14]", "value": 2.73},
      {"measurement": "composite z-score", "setting": "[15]", "value": 1.5},
      {"measurement": "composite z-score", "setting": "[16]", "value": 0.993},
      {"measurement": "composite z-score", "setting": "[17]", "value": 2.38},
      {"measurement": "composite z-score", "setting": "[18]", "value": 2.99},
      {"measurement": "composite z-score", "setting": "[19]", "value": 3.19},
      {"measurement": "composite z-score", "setting": "[20]", "value": 1.85}
    ]},
    {"smiles": "C=CCC(OC(C)=O)[C@@H]1[C@@H](N(Cc2ccc(-c3ccccc3)cc2)C(=O)c2ccc(C)cc2)c2cc(OCCCO)ccc2N1C(=O)Cc1ccc2ccccc2c1", "note": "(stereo not given in full)", "values": [
      {"measurement": "composite z-score", "setting": "[1]", "value": -0.334},
      {"measurement": "composite z-score", "setting": "[2]", "value": -0.199},
      {"measurement": "composite z-score", "setting": "[3]", "value": 0.0333},
      {"measurement": "z-score", "setting": "[4]", "value": "-1.84 (inactive)"},
      {"measurement": "composite z-score", "setting": "[5]", "value": 0.107},
      {"measurement": "composite z-score", "setting": "[6]", "value": -0.197},
      {"measurement": "composite z-score", "setting": "[7]", "value": 0.251},
      {"measurement": "composite z-score", "setting": "[8]", "value": -0.274},
      {"measurement": "composite z-score", "setting": "[9]", "value": 0.258},
      {"measurement": "composite z-score", "setting": "[10]", "value": 0.567},
      {"measurement": "composite z-score", "setting": "[11]", "value": -0.579},
      {"measurement": "z-score", "setting": "[12]", "value": -0.588},
      {"measurement": "composite z-score", "setting": "[13]", "value": -0.0611},
      {"measurement": "composite z-score", "setting": "[14]", "value": -0.117},
      {"measurement": "composite z-score", "setting": "[15]", "value": 0.53},
      {"measurement": "composite z-score", "setting": "[16]", "value": -0.0794},
      {"measurement": "composite z-score", "setting": "[17]", "value": -0.349},
      {"measurement": "composite z-score", "setting": "[18]", "value": 0.0127},
      {"measurement": "composite z-score", "setting": "[19]", "value": 1.68},
      {"measurement": "composite z-score", "setting": "[20]", "value": 0.0941}
    ]},
    {"smiles": "COCC(=C=CC[C@@H](O)c1ccc(OCCO)cc1)CCO", "values": [
      {"measurement": "composite z-score", "setting": "[1]", "value": 1.67},
      {"measurement": "composite z-score", "setting": "[2]", "value": -0.0695},
      {"measurement": "composite z-score", "setting": "[3]", "value": -0.113},
      {"measurement": "z-score", "setting": "[4]", "value": "1.12 (inactive)"},
      {"measurement": "composite z-score", "setting": "[5]", "value": 1.27},
      {"measurement": "composite z-score", "setting": "[6]", "value": -0.155},
      {"measurement": "composite z-score", "setting": "[7]", "value": -0.265},
      {"measurement": "composite z-score", "setting": "[8]", "value": 0.409},
      {"measurement": "composite z-score", "setting": "[9]", "value": 0.299},
      {"measurement": "composite z-score", "setting": "[10]", "value": 0.892},
      {"measurement": "composite z-score", "setting": "[11]", "value": 0.862},
      {"measurement": "z-score", "setting": "[12]", "value": -0.766},
      {"measurement": "composite z-score", "setting": "[13]", "value": -0.144},
      {"measurement": "composite z-score", "setting": "[14]", "value": -0.0954},
      {"measurement": "composite z-score", "setting": "[15]", "value": -0.102},
      {"measurement": "composite z-score", "setting": "[16]", "value": -0.0643},
      {"measurement": "composite z-score", "setting": "[17]", "value": 0.0639},
      {"measurement": "composite z-score", "setting": "[18]", "value": -0.197},
      {"measurement": "composite z-score", "setting": "[19]", "value": 0.506},
      {"measurement": "composite z-score", "setting": "[20]", "value": 0.0305}
    ]}
  ]
}
